Measured values reported in PubChem BioAssay (NCI).
Compounds without any hit were thinned out: in the full panel of roughly 79,000, 15% have a hit. A number with no mark means an inactive call. Active and inactive are the calls of the source. Rule as the data show it: active = growth inhibition above about 70%; inactive = the rest.

Tests used:
[1] = NCI Yeast Anticancer Drug Screen. Data for the rad52 strain (AID 147);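 also: 0% = growth of vehicle-treated control cultures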; settings: S. cerevisiae rad52 mutant growth inhibition, stronger effect = higher value
Procedure, shortened: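 The repair-mutant yeast strain was incubated with compounds, then growth was read and inhibition derived relative to vehicle.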

[2] = NCI Yeast Anticancer Drug Screen. Data for the wt1 strain (AID 149);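 also: 0% = growth of vehicle-treated wt1 cultures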; settings: S. cerevisiae wt1 strain (SPY 50644) growth inhibition, stronger effect = higher value
Procedure, shortened: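 wt1 strain grown with compound or vehicle; inhibition taken from the growth difference.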

[3] = NCI Yeast Anticancer Drug Screen. Data for the rad50EPP+ strain (AID 151);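 also: 0% = growth of vehicle-treated control cultures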; settings: S. cerevisiae rad50 mutant strain, stronger effect = higher value
Procedure, shortened: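 Vehicle-normalised growth inhibition; rad50EPP+ yeast strain, altered in DNA damage repair, compound-treated.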

[4] = NCI Yeast Anticancer Drug Screen. Data for the mgt1 strain (AID 153); settings: S. cerevisiae mgt1 mutant growth inhibition, stronger effect = higher value
Procedure, shortened: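 Vehicle-normalized growth inhibition is determined in mgt1 yeast, a strain selected for a defined alteration in DNA repair or cell cycle control.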

[5] = NCI Yeast Anticancer Drug Screen. Data for the rad50 strain (AID 155);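 also: 0% = growth of vehicle-only cultures of the same strain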; settings: S. cerevisiae rad50 strain growth inhibition, stronger effect = higher value
Procedure, shortened: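 DNA repair mutant yeast, compound exposure, growth read-out; inhibition is taken relative to vehicle.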

[6] = NCI Yeast Anticancer Drug Screen. Data for the mec2-1 strain (AID 157); settings: S. cerevisiae mec2-1 strain, stronger effect = higher value
Procedure, shortened: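 Mutant yeast (mec2-1) grown with compound; growth inhibition relative to vehicle control reported.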

[7] = NCI Yeast Anticancer Drug Screen. Data for the rad14 strain (AID 159);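 also: 0% = growth of vehicle-treated control cultures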; settings: S. cerevisiae rad14 strain growth inhibition, stronger effect = higher value
Procedure, shortened: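 DNA repair-defective yeast, compound-exposed; % growth inhibition derived by comparison with vehicle-treated controls.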

[8] = NCI Yeast Anticancer Drug Screen. Data for the CLN2oe strain (AID 163);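 also: 0% = growth of vehicle-only control cultures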; settings: S. cerevisiae CLN2oe strain, stronger effect = higher value
Procedure, shortened: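 Compounds are applied to yeast harbouring a defined cell-cycle control change; reduced growth compared with vehicle-treated controls gives the value.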

[9] = NCI Yeast Anticancer Drug Screen. Data for the cln2 rad14 strain (AID 165);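 also: 0% = growth equal to vehicle treated cultures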; settings: S. cerevisiae cln2 rad14 strain, stronger effect = higher value
Procedure, shortened: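 Readout is yeast growth inhibition versus vehicle-treated controls, using a strain with cln2 and rad14 alterations exposed to compound.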

[10] = NCI Yeast Anticancer Drug Screen. Data for the bub3 strain (AID 167); settings: S. cerevisiae bub3 mutant strain, stronger effect = higher value
Procedure, shortened: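 In this screen, a yeast mutant lacking normal mitotic checkpoint function is challenged with compound. Relative growth versus vehicle gives the inhibition value.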

[11] = NCI Yeast Anticancer Drug Screen. Data for the wt2 strain (AID 169);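 also: 0% = growth of vehicle-treated yeast cultures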; settings: S. cerevisiae wt2 strain growth inhibition, stronger effect = higher value
Procedure, shortened: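 Against vehicle-treated controls, the growth of yeast exposed to each compound was compared, and the inhibition was recorded.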

[12] = NCI Yeast Anticancer Drug Screen. Data for the mlh1 strain (AID 171);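 also: 0% = growth of vehicle-treated control cultures of the same strain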; settings: S. cerevisiae mlh1 strain growth inhibition, stronger effect = higher value
Procedure, shortened: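 Measured: yeast growth. Reference: vehicle-treated controls. Organism: strain with a defined alteration affecting DNA damage repair or cell cycle control, treated with compound.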

[13] = NCI Yeast Anticancer Drug Screen. Data for the sgs1 strain (AID 173);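 also: 0% = growth of vehicle-only control cultures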; settings: S. cerevisiae sgs1 mutant, stronger effect = higher value
Procedure, shortened: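 Each compound was added to cultures of the altered yeast strain. Growth was recorded, and inhibition was derived by comparison with vehicle controls.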

[14] = NCI Yeast Anticancer Drug Screen. Data for the mlh1 rad18 strain (AID 175); settings: S. cerevisiae mlh1 rad18 strain growth inhibition, stronger effect = higher value
Procedure, shortened: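 Genetically defined yeast (DNA repair-deficient) exposed to compounds; growth inhibition determined relative to vehicle.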

[15] = NCI Yeast Anticancer Drug Screen. Data for the rad18 strain (AID 177); settings: S. cerevisiae rad18 mutant growth inhibition, stronger effect = higher value
Procedure, shortened: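 Vehicle-treated cultures served as the baseline for scoring compound-induced growth inhibition in DNA-repair-mutant yeast.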

[16] = NCI Yeast Anticancer Drug Screen. Data for the sgs1 mgt1 strain (AID 161);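 also: 0% = growth of cultures given vehicle only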; settings: S. cerevisiae sgs1 mgt1 strain, stronger effect = higher value
Procedure, shortened: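 This yeast growth screen uses a strain with defined DNA-repair lesions; compound-treated growth is compared with vehicle-treated growth.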

[17] = at 5.0 µM (retest, dose inferred, filed as 0.5)
[18] = at 50.0 µM (retest, dose inferred, filed as 5.0)

Compound: BrCc1cccc2ccc3cccc(CBr)c3c12
- growth inhibition ([1]; at 1.2 µM): -3%
- growth inhibition ([1]; at 3.7 µM): -4%
- growth inhibition ([1]; at 11.0 µM): -1%
- growth inhibition ([1]; at 33.0 µM): 2%
- growth inhibition ([1]; at 100.0 µM): 10%
- growth inhibition ([2]; at 1.2 µM): -3%
- growth inhibition ([2]; at 3.7 µM): -3%
- growth inhibition ([2]; at 11.0 µM): -4%
- growth inhibition ([2]; at 33.0 µM): -8%
- growth inhibition ([2]; at 100.0 µM): -7%
- growth inhibition ([3]; at 1.2 µM): -4%
- growth inhibition ([3]; at 3.7 µM): 0%
- growth inhibition ([3]; at 11.0 µM): 12%
- growth inhibition ([3]; at 33.0 µM): 18%
- growth inhibition ([3]; at 100.0 µM): 24%
- growth inhibition ([4]; at 1.2 µM): 2%
- growth inhibition ([4]; at 3.7 µM): 0%
- growth inhibition ([4]; at 11.0 µM): 1%
- growth inhibition ([4]; at 33.0 µM): -2%
- growth inhibition ([4]; at 100.0 µM): 3%
- growth inhibition ([5]; at 1.2 µM): -3%
- growth inhibition ([5]; at 3.7 µM): -3%
- growth inhibition [5, 17]: -1%
- growth inhibition ([5]; at 11.0 µM): 0%
- growth inhibition ([5]; at 33.0 µM): 1%
- growth inhibition [5, 18]: 85% (active)
- growth inhibition ([5]; at 50.0 µM): 66.3%
- growth inhibition ([5]; at 100.0 µM): 10%
- growth inhibition ([6]; at 1.2 µM): -2%
- growth inhibition ([6]; at 3.7 µM): -1%
- growth inhibition [6, 17]: -5%
- growth inhibition ([6]; at 11.0 µM): -2%
- growth inhibition ([6]; at 33.0 µM): -3%
- growth inhibition [6, 18]: 97% (active)
- growth inhibition ([6]; at 50.0 µM): 21.8%
- growth inhibition ([6]; at 100.0 µM): -2%
- growth inhibition ([7]; at 1.2 µM): -2%
- growth inhibition ([7]; at 3.7 µM): -2%
- growth inhibition ([7]; at 11.0 µM): -2%
- growth inhibition ([7]; at 33.0 µM): -2%
- growth inhibition ([7]; at 100.0 µM): 2%
- growth inhibition ([8]; at 1.2 µM): -2%
- growth inhibition ([8]; at 3.7 µM): 0%
- growth inhibition ([8]; at 11.0 µM): -3%
- growth inhibition ([8]; at 33.0 µM): -13%
- growth inhibition ([8]; at 100.0 µM): -12%
- growth inhibition [9, 17]: -15%
- growth inhibition [9, 18]: 21%
- growth inhibition ([9]; at 50.0 µM): -24%
- growth inhibition ([10]; at 1.2 µM): -12%
- growth inhibition ([10]; at 3.7 µM): -14%
- growth inhibition [10, 17]: 4%
- growth inhibition ([10]; at 11.0 µM): -8%
- growth inhibition ([10]; at 33.0 µM): -11%
- growth inhibition [10, 18]: 50%
- growth inhibition ([10]; at 50.0 µM): 65%
- growth inhibition ([10]; at 100.0 µM): -6%
- growth inhibition ([11]; at 1.2 µM): -2%
- growth inhibition ([11]; at 3.7 µM): -5%
- growth inhibition ([11]; at 11.0 µM): -4%
- growth inhibition ([11]; at 33.0 µM): -6%
- growth inhibition ([11]; at 100.0 µM): -4%
- growth inhibition ([12]; at 1.2 µM): -3%
- growth inhibition ([12]; at 3.7 µM): -3%
- growth inhibition ([12]; at 11.0 µM): -2%
- growth inhibition ([12]; at 33.0 µM): -2%
- growth inhibition ([12]; at 100.0 µM): 1%
- growth inhibition ([13]; at 1.2 µM): -3%
- growth inhibition ([13]; at 3.7 µM): -3%
- growth inhibition ([13]; at 11.0 µM): -4%
- growth inhibition ([13]; at 33.0 µM): -3%
- growth inhibition ([13]; at 100.0 µM): -1%
- growth inhibition [14, 17]: -1%
- growth inhibition [14, 18]: 96% (active)
- growth inhibition ([14]; at 50.0 µM): 73.5% (active)
- growth inhibition ([15]; at 1.2 µM): -4%
- growth inhibition ([15]; at 3.7 µM): 0%
- growth inhibition ([15]; at 11.0 µM): -1%
- growth inhibition ([15]; at 33.0 µM): 0%
- growth inhibition ([15]; at 100.0 µM): 11%

Compound: c1ccc2c(c1)sc1nc3ccncc3nc12
- growth inhibition ([1]; at 1.2 µM): 5%
- growth inhibition ([1]; at 3.7 µM): 16%
- growth inhibition ([1]; at 11.0 µM): 38%
- growth inhibition ([1]; at 33.0 µM): 61%
- growth inhibition ([1]; at 100.0 µM): 92% (active)
- growth inhibition ([2]; at 1.2 µM): 0%
- growth inhibition ([2]; at 3.7 µM): 13%
- growth inhibition ([2]; at 11.0 µM): 21%
- growth inhibition ([2]; at 33.0 µM): 20%
- growth inhibition ([2]; at 100.0 µM): 29%
- growth inhibition ([3]; at 1.2 µM): 23%
- growth inhibition ([3]; at 3.7 µM): 52%
- growth inhibition ([3]; at 11.0 µM): 55%
- growth inhibition ([3]; at 33.0 µM): 85% (active)
- growth inhibition ([3]; at 100.0 µM): 89% (active)
- growth inhibition ([4]; at 1.2 µM): 2%
- growth inhibition ([4]; at 3.7 µM): -2%
- growth inhibition ([4]; at 11.0 µM): -1%
- growth inhibition ([4]; at 33.0 µM): -1%
- growth inhibition ([4]; at 100.0 µM): 2%
- growth inhibition ([5]; at 1.2 µM): 79% (active)
- growth inhibition ([5]; at 3.7 µM): 35%
- growth inhibition [5, 17]: -55%
- growth inhibition ([5]; at 11.0 µM): 61%
- growth inhibition ([5]; at 33.0 µM): 76% (active)
- growth inhibition [5, 18]: 87% (active)
- growth inhibition ([5]; at 50.0 µM): 90% (active)
- growth inhibition ([5]; at 100.0 µM): 87% (active)
- growth inhibition ([6]; at 1.2 µM): 5%
- growth inhibition ([6]; at 3.7 µM): 1%
- growth inhibition [6, 17]: -38%
- growth inhibition ([6]; at 11.0 µM): 0%
- growth inhibition ([6]; at 33.0 µM): 3%
- growth inhibition [6, 18]: -8%
- growth inhibition ([6]; at 50.0 µM): 28.1%
- growth inhibition ([6]; at 100.0 µM): 9%
- growth inhibition [16, 17]: -61%
- growth inhibition [16, 18]: -16%
- growth inhibition ([16]; at 50.0 µM): 3.7%
- growth inhibition ([8]; at 1.2 µM): 2%
- growth inhibition ([8]; at 3.7 µM): 5%
- growth inhibition ([8]; at 11.0 µM): 4%
- growth inhibition ([8]; at 33.0 µM): 4%
- growth inhibition ([8]; at 100.0 µM): 7%
- growth inhibition [9, 17]: -50%
- growth inhibition [9, 18]: -8%
- growth inhibition ([9]; at 50.0 µM): 9.05%
- growth inhibition ([10]; at 1.2 µM): 10%
- growth inhibition ([10]; at 3.7 µM): 3%
- growth inhibition [10, 17]: -51%
- growth inhibition ([10]; at 11.0 µM): 8%
- growth inhibition ([10]; at 33.0 µM): 11%
- growth inhibition [10, 18]: 1%
- growth inhibition ([10]; at 50.0 µM): 6.1%
- growth inhibition ([10]; at 100.0 µM): 20%
- growth inhibition ([11]; at 1.2 µM): 13%
- growth inhibition ([11]; at 3.7 µM): 12%
- growth inhibition ([11]; at 11.0 µM): 17%
- growth inhibition ([11]; at 33.0 µM): 17%
- growth inhibition ([11]; at 100.0 µM): 29%
- growth inhibition ([12]; at 1.2 µM): -5%
- growth inhibition ([12]; at 3.7 µM): -1%
- growth inhibition ([12]; at 11.0 µM): 1%
- growth inhibition ([12]; at 33.0 µM): 8%
- growth inhibition ([12]; at 100.0 µM): 12%
- growth inhibition ([13]; at 1.2 µM): -5%
- growth inhibition ([13]; at 3.7 µM): -8%
- growth inhibition ([13]; at 11.0 µM): 3%
- growth inhibition ([13]; at 33.0 µM): 9%
- growth inhibition ([13]; at 100.0 µM): 13%
- growth inhibition [14, 17]: -110%
- growth inhibition [14, 18]: -30%
- growth inhibition ([14]; at 50.0 µM): 32.7%
- growth inhibition ([15]; at 1.2 µM): 0%
- growth inhibition ([15]; at 3.7 µM): -3%
- growth inhibition ([15]; at 11.0 µM): 1%
- growth inhibition ([15]; at 33.0 µM): 10%
- growth inhibition ([15]; at 100.0 µM): 22%
